This note sets out measurements from PubChem BioAssay (NCATS).

Values joined by “and” are separate entries in the source; they are usually repeats but may differ in a detail not shown here. Identical values can stand only once. Results filed as inconclusive are left out. Some compounds were tested as several samples or in several runs, with calls that do not always agree. Active and inactive are the calls of the source. Calls come from the whole dose curve; as a rule, active = well fitted curve in the direction sought with a large enough effect; inconclusive = small, poorly fitted or top-dose-only effect, or another doubt; inactive = no such curve, though single readings can be large; an effect the other way counts as inactive or inconclusive.

Experiment [1] concerns CRL-7250. The experiment can be described thus: Cytotoxic Profiling of Annotated Libraries Using Quantitative High-Throughput Screening (AID 1296008). For max response: % is set by controls: 0 for no effect and ±100 for the full control effect. Note: nearly all actives have a fitted effect of over 60% in size. As to conditions: Five cell lines viability, CellTiter-Glo ATP luminescence, 48-72 h; max response: stronger effect = lower value. Summed up: (§1)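 Compounds were pin-transferred onto cells and incubated 48 or 72 hr at 37 degree Celsius, 95% humidity. CellTiter-Glo was added, plates sat 10 min at room temperature, then ATP-coupled luminescence was imaged as the viability read-out.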
Background: ATP-based viability assays read luminescence as a measure of living cells.

The test system of experiment [2] is HEK293. The experiment is described as above. To be noted: Five cell lines viability, CellTiter-Glo ATP luminescence, 48-72 h; max response: stronger effect = lower value. Summed up:
as §1

Experiment [3] has as its system HaCat. The experiment is described as above. To be noted: Five cell lines viability, CellTiter-Glo ATP luminescence, 48-72 h; max response: stronger effect = lower value. The procedure, abridged:
as §1

For experiment [4], the system named is KB-3-1. The description is as above. To be noted: Five cell lines viability, CellTiter-Glo ATP luminescence, 48-72 h; max response: stronger effect = lower value. Summed up:
as §1

Experiment [5] deals with NIH3T3. Described as above. To be noted: Five cell lines viability, CellTiter-Glo ATP luminescence, 48-72 h; max response: stronger effect = lower value. The procedure, abridged: as §1
The test system of experiment [6] is MCC-13. The experiment can be described thus: qHTS assay to identify novel small-molecules to repurpose for Merkel cell carcinoma treatment (AID 1296009). Note: nearly all actives have a fitted effect of over 60% in size. As to conditions: MCC and control cell lines, CellTiter-Glo viability, 72 h; series mostly up to 46 µM. Summed up: (§2)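 qHTS format: cells treated with library compounds in DMSO across 8 (NPC) or 11 (MIPE) concentrations. Readout after 72 hr at 37 degree celsius was CellTiter-Glo luminescence.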
(In general: In qHTS, concentration-response curves come from the screen itself.)

Experiment [7] concerns MCC-26. The experiment is described as above. To be noted: MCC and control cell lines, CellTiter-Glo viability, 72 h; series mostly up to 46 µM. The procedure, abridged: as §2
The subject of experiment [8] is MKL-1. Described as above. To be noted: MCC and control cell lines, CellTiter-Glo viability, 72 h; series mostly up to 46 µM. The procedure, abridged:
as §2

The subject of experiment [9] is MKL-2. The description is as above. As to conditions: MCC and control cell lines, CellTiter-Glo viability, 72 h; series mostly up to 46 µM. The procedure, abridged:
as §2

The test system of experiment [10] is NIH3T3. The description is as above. To be noted: MCC and control cell lines, CellTiter-Glo viability, 72 h; at 44.8 µM (top of the series) unless noted. Summed up:
as §2

Experiment [11] has as its system UISO. The description is as above. To be noted: MCC and control cell lines, CellTiter-Glo viability, 72 h; series mostly up to 46 µM. Summed up:
as §2

The test system of experiment [12] is WaGa. The experiment is described as above. To be noted: MCC and control cell lines, CellTiter-Glo viability, 72 h; series mostly up to 46 µM. Summed up:
as §2

Experiment [13] concerns HACAT. Described as above. To be noted: MCC and control cell lines, CellTiter-Glo viability, 72 h; at 44.8 µM (top of the series) unless noted. The procedure, abridged:
as §2

The test system of experiment [14] is CASKI. The experiment can be described thus: Primary qHTS to identify gynecologic anti-cancer compounds using libraries of approved drugs and bioactive compounds (AID 1345084). Note: nearly all actives have a fitted effect of over 55% in size. As to conditions: Gynecologic cancer cell panel viability, ATPlite luminescence, 48 h; series mostly up to 57.5 µM. The procedure, abridged:
(§3)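 Five-point cytotoxicity, 48 h drug exposure at 37 C, 5% CO2, on cells seeded 16 h beforehand. ATP content read by ATPlite luminescence.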

The test system of experiment [15] is Es-2. Described as above. To be noted: Gynecologic cancer cell panel viability, ATPlite luminescence, 48 h; series mostly up to 57.5 µM. Summed up:
as §3

In experiment [16] the test system is HeLa. The experiment is described as above. As to conditions: Gynecologic cancer cell panel viability, ATPlite luminescence, 48 h; series mostly up to 57.5 µM. Summed up:
as §3

Experiment [17] concerns W2. The experiment can be described thus: qHTS profiling for inhibitors of Plasmodium falciparum proliferation (AID 504749). Note: nearly all actives have a fitted effect of over 60% in size. To be noted: P. falciparum in erythrocytes, SYBR Green DNA, 72 h; series mostly up to 28.7 µM. The procedure, abridged: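 Parasite proliferation within erythrocytes, 72 h exposure. Endpoint: SYBR Green I fluorescence after overnight lysis at room temperature. Controls: 0.29 uM artemisinin, DMSO.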

The subject of experiment [18] is C33A. The experiment can be described thus: Primary qHTS to identify gynecologic anti-cancer compounds using libraries of approved drugs and bioactive compounds (AID 1345084). Note: nearly all actives have a fitted effect of over 55% in size. As to conditions: Gynecologic cancer cell panel viability, ATPlite luminescence, 48 h; series mostly up to 57.5 µM. Summed up:
as §3

The subject of experiment [19] is HEK293T. Briefly: qHTS assay to identify novel small-molecules to repurpose for Merkel cell carcinoma treatment (AID 1296009). Note: nearly all actives have a fitted effect of over 60% in size. To be noted: MCC and control cell lines, CellTiter-Glo viability, 72 h. The procedure, abridged: as §2
Experiment [20] deals with CAOV3. The experiment can be described thus: Primary qHTS to identify gynecologic anti-cancer compounds using libraries of approved drugs and bioactive compounds (AID 1345084). Note: nearly all actives have a fitted effect of over 55% in size. To be noted: Gynecologic cancer cell panel viability, ATPlite luminescence, 48 h; series mostly up to 57.5 µM. Summed up: as §3
Potency is the fitted concentration of half-maximal effect.

For `CC1=C(C(=O)O)N2C(=O)[C@@H](NC(=O)C(N)c3ccccc3)[C@H]2SC1` (stereo partly drawn), the max response in experiment [1] is -9.32% (inactive); in experiment [2], -2.36% (inactive); in experiment [3] it was 3% (inactive). Also, the call in experiment [4], in experiment [5] and in experiment [10] was inactive. For the same compound, the Potency entry in experiment [6], in [7], in [8], in [9], in experiment [11] and in experiment [12] was “inactive” throughout.
With `CCOC(=O)[C@H](CCc1ccccc1)N[C@H]1CCc2ccccc2N(CC(=O)O)C1=O`, the max response was -7.52% (inactive) in [1] and 4.39% (inactive) in experiment [4]. The Potency in experiment [2] is 18.7 µM (active). The outcome in experiment [3] and in [13] was inactive. Also, the Potency result in experiment [6], in [7], in [8], in [11], in experiment [12] and in experiment [14] was “inactive” in each case. Besides, the Potency entry in experiment [15] and in [16] was “inactive” each time.
Turning to `COc1ccc2cc3[n+](cc2c1OC)CCc1cc2c(cc1-3)OCO2`, the Potency in experiment [17] is 0.601 µM (active); in experiment [1], 1.06 µM (active) and 4.18 µM (active); in [2], 1.33 µM (active) and 1.05 µM (active); in experiment [4] it was 20.6 µM (active) and 13.2 µM (active); in experiment [8], 1.88 µM (active) and 2.96 µM (active); in [9], 841 nM (active) and 1.48 µM (active). Moreover, the Potency in [11] is 9.44 µM (active) and 14.8 µM (active); in [12] it was 2.09 µM (active); in [18], 8.91 µM (active); in experiment [14], 2.24 µM (active); in [15] it was 15.8 µM (active). In addition, the max response in [5] was -15.5% (inactive) and -8.88% (inactive). The Potency result in experiment [6] and in experiment [7] was “inactive” each time.
Consider `O=c1oc2c(O)c(O)cc3c(=O)oc4c(O)c(O)cc1c4c23`, for which, in experiment [17], the Potency is 1.9 µM (active). In addition, the max response in experiment [1] was -1.07% (inactive); in experiment [3] it was 0.0618% (inactive) and -16.9% (inactive); in experiment [4], -24.2% (inactive) and 0.262% (inactive); in experiment [5] it was 2.17% (inactive). The compound was classed as inactive in [2], in [19] (at 17.4 µM (top of the series)) and in [19] (at 44.8 µM (top of the series)). Besides, the Potency result in experiment [6], in experiment [7], in experiment [8], in experiment [9], in [11] and in experiment [12] was “inactive” in each case. Further, the Potency result in [18], in experiment [20], in [14], in experiment [15] and in experiment [16] was “inactive” each time.
As to `COc1cnc(NS(=O)(=O)c2ccc(N)cc2)nc1`, the Potency entry in experiment [17], in experiment [6], in experiment [8], in experiment [9], in experiment [11] and in [18] was “inactive” throughout. Further, the Potency entry in [20], in [14], in experiment [15] and in experiment [16] was “inactive” throughout. For the same compound, the max response is -6.42% (inactive) and -4.75% (inactive) in experiment [1]; -7.96% (inactive) in experiment [3]; 12.3% (inactive) in experiment [4]; -3.77% (inactive) and 1.75% (inactive) in experiment [5]. The compound was classed as inactive in experiment [3], in experiment [4], in experiment [13] and in experiment [19] (at 44.8 µM (top of the series) unless noted). Further, in experiment [12], the Potency entry is “inactive and 13.2 µM (active)”.
In the case of `NC(=O)c1ccc2[nH]ccc2c1`, the max response is -5.07% (inactive) in experiment [1]; -1.44% (inactive) in experiment [2]; 0.172% (inactive) in [3]; 5.8% (inactive) in experiment [4]; -9.23% (inactive) in experiment [5]. In addition, the Potency result in experiment [6], in experiment [7], in experiment [8], in experiment [9], in experiment [11] and in experiment [12] was “inactive” in each case.
